Assay outcomes (PubChem)
Compounds with a hit are over-represented: about 4.2% of the library has one in this group of screens.
Mtb betalactam – beta-lactam sensitization of Mtb H37Rv; 330,000 compounds, 0.27% hits; AID 434955; inhibition, % at 25 µM; M. tuberculosis H37Rv growth with meropenem, percent inhibition; call rule not given here;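 further: growth measured after seven days incubation then overnight dye step; 0% = bacteria only wells and 100% = bacteria with antibiotic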
RecA splice inh – Mtb RecA intein splicing inhibition; P9WHJ3; cell-free RecA intein splicing, fluorescence; inhibition, % (no concentration beside the values); 290,000 compounds, 0.75% hits; AID 2221; in the data active means inhibition above about 30%; inconclusive means no clear call, values can overlap the other calls;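 further: 0% = vehicle wells and 100% = reference inhibitor control wells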
Target sequence (P9WHJ3 whole entry, looked up, canonical isoform): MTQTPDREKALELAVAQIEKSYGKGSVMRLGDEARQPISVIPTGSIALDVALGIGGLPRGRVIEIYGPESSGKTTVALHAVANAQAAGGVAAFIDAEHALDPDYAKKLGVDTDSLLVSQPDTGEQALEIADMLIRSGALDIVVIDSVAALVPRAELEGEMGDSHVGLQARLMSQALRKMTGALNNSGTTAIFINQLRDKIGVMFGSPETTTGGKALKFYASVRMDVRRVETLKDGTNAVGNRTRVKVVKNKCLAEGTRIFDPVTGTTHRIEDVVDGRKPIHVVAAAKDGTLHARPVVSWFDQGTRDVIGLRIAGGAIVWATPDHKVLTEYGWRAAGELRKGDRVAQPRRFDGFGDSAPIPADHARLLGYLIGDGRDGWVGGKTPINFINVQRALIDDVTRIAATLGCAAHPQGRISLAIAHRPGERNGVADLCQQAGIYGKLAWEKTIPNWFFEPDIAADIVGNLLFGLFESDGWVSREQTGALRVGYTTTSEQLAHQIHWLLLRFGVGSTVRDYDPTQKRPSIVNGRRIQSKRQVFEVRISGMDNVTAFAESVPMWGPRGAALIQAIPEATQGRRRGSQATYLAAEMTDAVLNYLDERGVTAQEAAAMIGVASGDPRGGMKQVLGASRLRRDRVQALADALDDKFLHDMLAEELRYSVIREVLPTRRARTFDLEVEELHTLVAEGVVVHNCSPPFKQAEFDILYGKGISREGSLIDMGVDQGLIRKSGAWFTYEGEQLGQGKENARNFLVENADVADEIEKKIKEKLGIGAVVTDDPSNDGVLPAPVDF
CCHF vOTU inh-1 – CCHFV vOTU protease inhibition; 370,000 compounds, 0.55% hits; inhibition, % at 11.5 µM; Pep-AMC fluorescence; AID 651958; further: 0% = vehicle wells with enzyme and 100% = no enzyme wells
GDH-TPI counter – GDH-TPI coupled enzyme inhibition counter-screen; GDH-TPI coupled enzyme counterscreen, NADH absorbance; inhibition, % at 4.8 µM; 360,000 compounds, 1.2% hits;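 further: 0% = DMSO wells and 100% = wells lacking the enzyme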
FBA Mtb inh – inhibits M. tuberculosis FBA enzyme. inhibition, % at 1 µM. 360,000 compounds, 2.3% hits. purified M. tuberculosis FBA, fluorescence read-out. P9WQA3; in the data active means inhibition above about 27%;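 further: 0% = vehicle and 100% = reference inhibitor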
CCHF vOTU inh-2 – CCHFV vOTU protease inhibition, confirmation | shares compounds with CCHF vOTU inh-1 | 1,900 compounds, 17% hits | Recombinant CCHFV vOTU, Pep-AMC fluorescence | inhibition, % at 11.5 µM
* = called active by the depositor; ? = inconclusive; · = no result shown. Unless noted, no stated cut-off is given here; in the data, active means inhibition above about 30%; inactive means the rest.

SMILES	Mtb betalactam	RecA splice inh	CCHF vOTU inh-1	GDH-TPI counter	FBA Mtb inh	CCHF vOTU inh-2
COC(=O)c1ccccc1NC(=O)Cn1c(CCC(=O)O)ccc1-c1cccs1	30	-3	-8	4	2	·
COc1ccc(CSc2nnc(SCC(=O)Nc3ccc(S(N)(=O)=O)cc3)s2)cc1	·	·	11	·	·	·
CCCCOCCCNC(=O)C[C@H]1C[C@@]2(C(=O)OC)C(=C[C@H](C(C)(C)C)O[C@@H]2C)N(Cc2cccc3ccccc23)C1=O	·	·	35*	·	·	5
CC1=C(C(=O)N(C(C)C)C(C)C)CC(CC(=O)NCC2CCCCC2)C(=O)N1Cc1ccc(C(C)(C)C)cc1 (stereo unspecified)	·	·	38*	·	·	9
O=C1NC(=O)N(Cc2ccc(F)cc2)C(=O)/C1=C\c1ccc([N+](=O)[O-])s1	99	10	32*	30	-3	23
Cc1cc(NC2=CC(=O)C(=O)c3ccccc32)no1	·	·	81*	7	-3	96*
CC1(C)Cc2c(C#N)c(NCCN3CCOCC3)nc(-c3ccco3)c2CO1	-9	·	-7	-4	13	·
O=C(CSc1nnc(-c2ccccc2)n1-c1ccccc1)NN=Cc1ccc(-c2ccccc2)cc1	·	·	2	·	·	·
Fc1cccc(CNc2ncnc3ccc(-c4ccc5c(c4)OCO5)cc23)c1	92	·	30*	11	5	-13
Cc1ccc(-c2nc3ccc(Cl)cn3c2Cc2ccccc2C(F)(F)F)cc1	·	·	32*	·	3	-10
O=C(Cn1nc(-c2ccccc2)ccc1=O)NCCc1ccccc1F	·	·	1	·	·	·
CCOC(=O)c1sc(N2C(=O)C(O)=C(C(=O)c3ccco3)C2c2cccc(Cl)c2)nc1C (stereo unspecified)	4	3	42*	11	0	1
CCn1nnnc1SCC(=O)N1N=C(c2cccs2)CC1c1cccs1 (stereo unspecified)	·	·	30*	6	0	-14
C/C(Cl)=C\Cn1c(N2CCCCCC2)nc2c1c(=O)n(C)c(=O)n2C	-2	·	31*	7	3	-11
CC(C)N(C)C1=CC(=O)C(N(C)C(C)C)=CC1=O	·	·	44*	2	-1	-2
CCCCn1c(NS(=O)(=O)c2ccc(C)cc2)c(C(=O)OCC)c2nc3ccccc3nc21	7	-139	95*	8	16	-98
Cn1cc(CCOCc2ccc(Br)cc2)c2ccccc21	·	·	-4	·	·	·
CCc1ccc([C@@H]2CC(=O)[C@@H]3CN(S(=O)(=O)c4ccc(Cl)cc4)[C@H](c4ccc(C)cc4)C[C@@H]3N2S(=O)(=O)c2ccc(C)cc2)cc1	·	·	35*	·	3	-5
Cc1cc(C)c2cc(C#N)c(NCCNC(=S)NCCCN3CCOCC3)nc2c1	-1	-8	-22	-1	24	·
O=C(CN1C(=O)/C(=C/c2ccco2)SC1=S)Nc1ccc(O)c(C(=O)O)c1	2	8	18	12	5	·
COC(=O)C1=CN(c2ccc(N3CCOCC3)cc2)C(N)=C(C#N)C1c1cccc(OC)c1OC (stereo unspecified)	·	·	15	·	·	·
CCN(c1ccc(C(O)(C(=O)OC)C(F)(F)F)cc1)S(=O)(=O)c1ccccc1 (stereo unspecified)	-6	1	9	-2	-3	·
Cc1ccc(-n2c(SCC(=O)Nc3ccc4cn[nH]c4c3)nnc2-c2ccccc2)cc1	·	·	6	·	·	·
CCN(C[C@H]1N[C@@](Cc2ccccc2)(C(=O)OC)[C@H]2C(=O)N(Cc3ccccc3)C(=O)[C@@H]12)S(=O)(=O)c1ccc(OC)cc1	-5	·	2	7	-4	·
Cc1ccc2[nH]c3c(c2c1)CCc1cn[nH]c1-3	11	-3	38*	13	5	-23
SMILES	Mtb betalactam	RecA splice inh	CCHF vOTU inh-1	GDH-TPI counter	FBA Mtb inh	CCHF vOTU inh-2
CC(C)CC(=O)NC(=S)Nc1ccccc1N1CCCC1	23	2	31*	-3	3	12
Nn1cnnc1N/N=C\c1ccc(-c2ccccc2[N+](=O)[O-])o1	·	16	97*	-10	-18	3
CC(CCN1CCC(C(O)(c2ccccc2)c2ccccc2)CC1)Oc1ccc(C#N)cc1F (stereo unspecified)	·	·	13	·	·	·
Cc1nnc(N/N=C/c2ccco2)n1N	-3	-1	89*	7	-15	-16
CCn1c(COc2ccc3ccccc3c2C)nnc1SCC(=O)Nc1cccc(C(=O)O)c1	4	-1	33*	0	3	4
Cc1ccc2c(c1C)-c1c(ccc(C)c1C)C(=O)C2=O	·	·	75*	4	-3	72*
COc1ccc(CNC(=O)C2C3C=CC4(CN(Cc5cccnc5)C(=O)C24)O3)cc1 (stereo unspecified)	3	-5	1	-2	0	·
Cc1ccc(-n2c(SCC(=O)c3ccc(F)cc3)nnc2-c2cnccn2)cc1	·	·	4	·	·	·
CCOc1cc(C2C3=C(CCCC3=O)N(CC(=O)O)C3=C2C(=O)CCC3)ccc1OC	4	2	9	7	0	·
O=C1C(=O)N(CCCn2ccnc2)C(c2ccc(Cl)cc2)/C1=C(\O)c1ccc2c(c1)OCCO2 (stereo unspecified)	-5	-11	48*	11	0	-12
NC(=O)CSc1nnc(NC(=O)C23CC4CC(CC(C4)C2)C3)s1	?	0	·	4	-1	·
NC(=S)N/N=C/c1ccc(/C=N/NC(N)=S)cc1	·	-4	36*	111*	-1	3
COC(=O)N1CCCC1c1cccc2[nH]cc(C)c12 (stereo unspecified)	·	·	0	·	·	·
O=C(CSc1nc2ccccc2nc1N1CCCCC1)N1CCN(S(=O)(=O)c2ccccc2)CC1	·	·	7	·	·	·
CC1(C)CC(=O)C2=C(C1)c1c(ccc3ccccc13)NC2c1cc([N+](=O)[O-])cc([N+](=O)[O-])c1O (stereo unspecified)	-2	11	44*	9	-12	14
COc1ccc(-n2c(SCC(=O)NN=Cc3c(O)ccc4ccccc34)nnc2-c2ccc(C(C)(C)C)cc2)cc1	·	·	9	·	·	·
CC(Cc1ccccc1)N1C(=O)c2ccccc2C1=O (stereo unspecified)	-4	1	-8	-5	-5	·
CC1(c2nnnn2C2CCCCC2)CSCC(=O)N1CCc1ccc(O)cc1 (stereo unspecified)	·	·	-8	·	·	·
Cc1ccccc1C(=O)N[C@H](C(=O)N1CCC[C@H]1C(=O)NCCc1ccccc1Cl)C1CCCCC1	·	·	2	·	·	·
CCOC(=O)c1sc(N2C(=O)C(O)=C(C(=O)c3ccco3)C2c2cccc([N+](=O)[O-])c2)nc1C (stereo unspecified)	-13	23	19	25	1	·
CCN(CC)c1ccc(NC(=O)CSc2nc3ccccc3c(=O)n2-c2ccc(C)cc2)cc1	·	·	26	·	·	·
Cc1cc(C)c(C#N)c(N2CCN(c3ccc(F)cc3)CC2)n1	3	10	0	-5	-1	·
O=C(N/N=C/c1ccc(O)c([N+](=O)[O-])c1)c1ccncc1	97	-5	0	23	-6	·
O=S1(=O)c2c(cccc2N2CC[C@H](O)C2)OCCCN1C1CC1	·	·	-1	·	·	·
CC1CCc2c(sc(NC(=O)c3ccco3)c2C(=O)O)C1 (stereo unspecified)	8	3	32*	23	4	0
